Experimental data: PubChem BioAssay (EPA / NIEHS)
Active and inactive are the calls of the source. How the source made its calls: active means hit-call score of the fitted dose curve at least 0.9, where 1 is the maximum; inactive means score below 0.9.

Columns and labels:
[1] = read-out: Interleukin-8 (IL8), CXCL8 (gene 3576); experiment: BSK_KF3CT_IL8: BioMAP Diversity Plus: KF3CT Assay for Interleukin-8 (IL8) Biomarker Activity (AID 2284254); details: primary human keratinocytes with fibroblasts
Method in brief: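 IL-8 read-out: ELISA, 24 h post-dose, human skin primary co-culture (keratinocytes + foreskin fibroblasts). DMSO = baseline; positive-direction fit.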

[2] = read-out: Macrophage Inflammatory Protein-1 Alpha (MIP1a), CCL3 (gene 6348); experiment: BSK_IMphg_MIP1a: BioMAP Diversity Plus: IMphg Assay for Macrophage Inflammatory Protein-1 Alpha (MIP1a) Biomarker Activity (AID 2284255); details: primary human endothelial cells with macrophages
Method in brief: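 Co-culture of human venular endothelial cells and macrophages exposed to compounds for 24 h; MIP-1a measured by ELISA relative to DMSO. Cytotoxicity assessed in parallel cultures by sulforhodamine B total-protein staining at 560 nm.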

[3] = read-out: Plasminogen activator inhibitor-1 (PAI1), SERPINE1 (gene 5054); experiment: BSK_MyoF_PAI1: BioMAP Diversity Plus: MyoF Assay for Plasminogen activator inhibitor-1 (PAI1) Biomarker Activity (AID 2284256); details: primary human lung fibroblasts;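 further: PAI-1 read 24 h after compound addition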
Method in brief: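 MyoF lung fibroblasts, human primary; compound 24 h; PAI-1 ELISA; positive-direction fit vs DMSO baseline; parallel SRB total-protein staining for cytotoxicity.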

[4] = read-out: CD69, CD69 (gene 969); experiment: BSK_IMphg_CD69: BioMAP Diversity Plus: IMphg Assay for CD69 Biomarker Activity (AID 2284257); details: primary human endothelial cells with macrophages
Method in brief: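 Human venular endothelial cells co-cultured with macrophages; CD69 quantified by ELISA 24 h after compound addition. Activity fitted in the positive direction relative to DMSO baseline; cytotoxicity tracked in parallel cultures via SRB total-protein staining.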

[5] = read-out: Monocyte Chemoattractant Protein-1 (MCP1), CCL2 (gene 6347); experiment: BSK_BF4T_MCP1: BioMAP Diversity Plus: BF4T Assay for Monocyte Chemoattractant Protein-1 (MCP1) Biomarker Activity (AID 2284259); details: primary human bronchial epithelial cells with fibroblasts
Method in brief: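 Co-culture of bronchial epithelial cells and dermal fibroblasts dosed with chemical; MCP-1 measured by ELISA 24 h later. Activity fitted in positive direction versus DMSO; cytotoxicity checked by SRB staining in parallel cultures.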

[6] = read-out: Intercellular Adhesion Molecule 1 (ICAM1), ICAM1 (gene 3383); experiment: BSK_BF4T_ICAM1: BioMAP Diversity Plus: BF4T Assay for Intercellular Adhesion Molecule 1 (ICAM1) Biomarker Activity (AID 2284260); details: primary human bronchial epithelial cells with fibroblasts
Method in brief: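 Co-culture of human bronchial epithelial cells and dermal fibroblasts exposed 24 h to chemical; cell-surface ICAM-1 quantified by ELISA. Parallel SRB total-protein staining assessed cytotoxicity; activity fitted relative to DMSO.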

[7] = read-out: Interleukin-8 (IL8), CXCL8 (gene 3576); experiment: BSK_MyoF_IL8: BioMAP Diversity Plus: MyoF Assay for Interleukin-8 (IL8) Biomarker Activity (AID 2284261); details: primary human lung fibroblasts
Method in brief: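 Lung fibroblasts (human primary) → chemical exposure → 24 h → IL-8 measured by ELISA. Signal increase scored versus DMSO control.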

[8] = read-out: CD90, THY1 (gene 7070); experiment: BSK_BF4T_CD90: BioMAP Diversity Plus: BF4T Assay for CD90 Biomarker Activity (AID 2284262); details: primary human bronchial epithelial cells with fibroblasts
Method in brief: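 Co-culture of human bronchial epithelial cells and dermal fibroblasts, 24 h compound exposure. Cell-surface CD90 measured by ELISA relative to DMSO; parallel SRB total-protein staining for cytotoxicity.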

[9] = read-out: Interleukin-8 (IL8), CXCL8 (gene 3576); experiment: BSK_BF4T_IL8: BioMAP Diversity Plus: BF4T Assay for Interleukin-8 (IL8) Biomarker Activity (AID 2284263); details: primary human bronchial epithelial cells with fibroblasts
Method in brief: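 Human bronchial epithelial cells with dermal fibroblasts co-culture; IL-8 measured by ELISA 24 hours after dosing, fitted vs DMSO. Cytotoxicity tracked in parallel cultures by SRB total-protein staining.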

[10] = read-out: Decorin, DCN (gene 1634); experiment: BSK_MyoF_Decorin: BioMAP Diversity Plus: MyoF Assay for Decorin Biomarker Activity (AID 2284265); details: primary human lung fibroblasts
Method in brief: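 ELISA readout of decorin, 24 h post-dosing; primary human lung fibroblast (MyoF) culture; gain-of-signal fit vs DMSO baseline.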

[11] = read-out: KRT18 (gene 3875); experiment: BSK_BF4T_Keratin818: BioMAP Diversity Plus: BF4T Assay for Keratin 818 Biomarker Activity (AID 2284266); details: primary human bronchial epithelial cells with fibroblasts
Method in brief: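 Co-culture of human bronchial epithelial cells and dermal fibroblasts, chemical exposure 24 h. Keratin 8/18 measured by ELISA; positive-direction fit vs DMSO. SRB total protein run in parallel cultures for cytotoxicity.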

[12] = BSK_MyoF_SRB: Viability Assessment in the BioMAP Diversity Plus: MyoF Assay (AID 2284267); details: primary human lung fibroblasts;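 further: total protein by SRB absorbance in parallel cultures as cytotoxicity measure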
Method in brief: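 Cytotoxicity in primary human lung fibroblasts is gauged by SRB total-protein staining 24 h after dosing, with DMSO as the negative control.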

[13] = read-out: Matrix Metallopeptidase 1 (MMP1), MMP1 (gene 4312); experiment: BSK_MyoF_MMP1: BioMAP Diversity Plus: MyoF Assay for Matrix Metallopeptidase 1 (MMP1) Biomarker Activity (AID 2284268); details: primary human lung fibroblasts
Method in brief: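 Cells: human lung fibroblasts. Exposure: 24 h chemical dosing. Detection: ELISA for MMP1. Analysis: upward fitting against DMSO negative control.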

[14] = read-out: TIMP metallopeptidase inhibitor 1 (TIMP1), TIMP1 (gene 7076); experiment: BSK_MyoF_TIMP1: BioMAP Diversity Plus: MyoF Assay for TIMP metallopeptidase inhibitor 1 (TIMP1) Biomarker Activity (AID 2284269); details: primary human lung fibroblasts
Method in brief: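 Fibroblasts from human lung are dosed with chemical, cultured 24 h, and assayed for TIMP-1 by ELISA. Increases over the DMSO baseline are scored, with SRB total-protein staining run in parallel for cytotoxicity.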

[15] = read-out: Matrix Metallopeptidase 1 (MMP1), MMP1 (gene 4312); experiment: BSK_BF4T_MMP1: BioMAP Diversity Plus: BF4T Assay for Matrix Metallopeptidase 1 (MMP1) Biomarker Activity (AID 2284270); details: primary human bronchial epithelial cells with fibroblasts
Method in brief: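 Co-culture of human bronchial epithelial cells and dermal fibroblasts; MMP-1 levels measured by ELISA 24 hours after chemical dosing, relative to DMSO. Cytotoxicity checked in parallel cultures by SRB total-protein staining.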

[16] = read-out: Matrix Metallopeptidase 3 (MMP3), MMP3 (gene 4314); experiment: BSK_BF4T_MMP3: BioMAP Diversity Plus: BF4T Assay for Matrix Metallopeptidase 3 (MMP3) Biomarker Activity (AID 2284271); details: primary human bronchial epithelial cells with fibroblasts
Method in brief: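 Co-culture of human bronchial epithelial cells and dermal fibroblasts dosed 24 h; MMP-3 measured by ELISA, positive-direction fit versus DMSO. Cytotoxicity tracked by SRB total-protein staining (560 nm) in parallel cultures.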

[17] = read-out: Plasminogen Activator Inhibitor-1 (PAI1), SERPINE1 (gene 5054); experiment: BSK_BF4T_PAI1: BioMAP Diversity Plus: BF4T Assay for Plasminogen Activator Inhibitor-1 (PAI1) Biomarker Activity (AID 2284273); details: primary human bronchial epithelial cells with fibroblasts
Method in brief: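 Co-culture of human bronchial epithelial cells and dermal fibroblasts exposed to compound for 24 h. PAI-1 measured by ELISA; activity fitted in positive direction versus DMSO. Parallel SRB staining assessed overt cytotoxicity.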

[18] = BSK_BF4T_SRB: Viability Assessment in the BioMAP Diversity Plus: BF4T Assay (AID 2284274); details: primary human bronchial epithelial cells with fibroblasts
Method in brief: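 Co-culture of human bronchial epithelial cells and dermal fibroblasts (BioMAP BF4T) exposed 24 h. Total protein by sulforhodamine B staining (0.1% SRB after 10% TCA fixation, 560 nm) in parallel cultures; fitted vs DMSO.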

[19] = read-out: urokinase Plasminogen Activator (uPA), PLAU (gene 5328); experiment: BSK_BF4T_uPA: BioMAP Diversity Plus: BF4T Assay for urokinase Plasminogen Activator (uPA) Biomarker Activity (AID 2284275); details: primary human bronchial epithelial cells with fibroblasts
Method in brief: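 Co-culture of human bronchial epithelial cells and dermal fibroblasts; uPA quantified by ELISA 24 hours after dosing, fitted relative to DMSO. Parallel SRB total-protein staining assessed overt cytotoxicity.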

[20] = read-out: Matrix Metallopeptidase 9 (MMP9), MMP9 (gene 4318); experiment: BSK_BF4T_MMP9: BioMAP Diversity Plus: BF4T Assay for Matrix Metallopeptidase 9 (MMP9) Biomarker Activity (AID 2284276); details: primary human bronchial epithelial cells with fibroblasts
Method in brief: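 Co-culture of human bronchial epithelial cells and dermal fibroblasts dosed for 24 h; MMP-9 quantified by ELISA and fitted upward versus DMSO. Cytotoxicity monitored in parallel cultures by SRB total-protein staining at the biomarker time point.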

Measured: outcome

OCCC(F)(F)C(F)(F)C(F)(F)C(F)(F)F
inactive: all assays above

O=C(Cl)C(F)(F)C(F)(F)C(F)(F)C(=O)Cl
inactive: all assays above

O=S(=O)(O)CCC(F)(F)C(F)(F)C(F)(F)C(F)(F)C(F)(F)C(F)(F)F
inactive: all assays above

FC(F)C(F)(F)COCC1CO1 (stereo not given)
inactive: all assays above

FC(F)(F)COC(OCC(F)(F)F)OCC(F)(F)F
inactive: all assays above
